Structures are written as SMILES. Inconclusive results are not listed. Entries that show only a call come without a potency. Calls of active or inactive are those of the source. Calls follow the shape of the dose curve; as a rule, active = well fitted cell-killing curve with a large enough effect in the repeat runs; inconclusive = weak or mixed curves, or effect the other way; inactive = no such curve, though single readings can be large or run the other way.
Potency is read from the fitted curve at half-maximal effect.

This assay in a line: qHTS assay to identify small molecule antagonists of the retinoid-related orphan receptor gamma (ROR-gamma) signaling pathway - cell viability counter screen (AID 1159520). Also: nearly all actives have a fitted effect of over 50% in size. Particulars: Tet-on RORgamma CHO cells viability, ATP luminescence, 16 h; series mostly up to 92.4 µM. From the text: U.S. Tox21 Program National Center for Advancing Translational Sciences [NCATS] NIH Chemical Genomics Center [NCGC] U.S. Environmental Protection Agency [EPA] National Institutes of Environmental Health Sciences [NIEHS] National Toxicology Program [NTP] U.S. Food and Drug Administration [FDA] Tox21 Assay Overview: Nuclear steroid hormone receptors are involved in many biological processes including inflammatory responses, cell proliferation, and apoptosis. Environmental factors or compounds disrupting these nuclear receptor pathways and gene expression may promote susceptibility to immunotoxicants and autoimmune diseases. One important group of these expression factors are the retinoid-related orphan receptors. To assess compounds that may interfere with the retinoid-related orphan receptor gamma (ROR-gamma) transcription factor, a cell-based luciferase assay was used. The CHO cell-based assay utilizes a TET-inducible ROR expression factor and ROR response element-LUC reporter gene. Reporter gene activity was induced using Doxycycline Hyclate and measured after 16 hr incubation. Tet-on ROR gamma CHO cells were used to screen against the Tox21 10K compound library for cytotoxicity by measuring the viability of the cells based on the quantitation of the ATP.
Tox21 Assay Protocol Summary: Tet-on ROR gamma CHO cells were dispensed at 1,000 cells in 4 uL of culture medium per well into white wall/solid bottom 1536-well plates using a Multidrop Combi (Thermo Scientific, Waltham, MA) dispenser. Following incubation at 37 C and 5% CO2 for 4 hr, 23 nL of compounds dissolved in DMSO, positive controls or DMSO only were transferred by a Pintool station (Kalypsys, San Diego, CA) and after 2 hr incubation at 37 C, one ul of 1 uM (final concentration) of Doxycycline Hyclate was added to all the wells by using a Flying Reagent Dispenser (FRD) (Aurora Discovery, San Diego, CA). After 16 hr incubation at 37 C and 5% CO2, 5 uL of CellTiter-Glo reagent (Promega Corporation, Madison, WI) was added to each assay plate using FRD. After 30 min incubation at room temperature, luminescence was quantified on a ViewLux plate reader (Perkin Elmer, Waltham, MA).
On to `O=C(/C=C/c1ccc(O)c(O)c1)O[C@@H]1C[C@@](OC(=O)/C=C/c2ccc(O)c(O)c2)(C(=O)O)C[C@@H](O)[C@@H]1O`, for which the Potency entry is “inactive”. With `C[C@]1(Cn2ccnn2)[C@H](C(=O)O)N2C(=O)C[C@H]2S1(=O)=O`, the Potency entry was “inactive”. As to `C1COC1`, the Potency entry is “inactive”. In the case of `NC1[C@H]2CN(c3nc4c(cc3F)c(=O)c(C(=O)O)cn4-c3ccc(F)cc3F)C[C@@H]12` (stereo not given in full), the Potency result was “inactive”.

Regarding `C=C1c2cccc(O)c2C(O)=C2C(=O)[C@]3(O)C(O)=C(C(N)=O)C(=O)[C@@H](N(C)C)[C@@H]3[C@@H](O)[C@H]12`, the Potency result was “inactive”.

Regarding `c1cc(N(CC2CO2)CC2CO2)ccc1Cc1ccc(N(CC2CO2)CC2CO2)cc1` (stereo not given), the Potency was 54.5 µM (active). On to `CC1(C)S[C@@H]2[C@H](NC(=O)C(c3ccccc3)S(=O)(=O)O)C(=O)N2[C@H]1C(=O)O` (stereo not given in full), for which the Potency entry was “inactive”. As for `CC1CC(C)C(=O)C1=O` (stereo not given), the Potency result was “inactive”.

For the compound `CO[C@]1(NC(=O)CSC(F)F)C(=O)N2C(C(=O)O)=C(CSc3nnnn3CCO)CO[C@H]21`, the Potency result was “inactive”. For the compound `CC(C)=CC(=O)C=C(C)C`, the Potency result is “inactive”. As to `CCCCC(CC)CN` (stereo not given), the Potency result is “inactive”. For `CCC(OCCCOC)OC(C)=O` (stereo not given), the Potency result was “inactive”. Take `CCCCCC#CC(=O)OC`: the Potency entry is “inactive”.

As to `CN(C(=O)CN(CCO)CC(=O)N(C)C(C)(C)Cc1ccccc1)C(C)(C)Cc1ccccc1`, the Potency is 29.8 µM (active). Consider `CC1=C(Br)C(=O)C(Br)=C/C1=C(/c1ccccc1S(=O)(=O)O)c1cc(Br)c(O)c(Br)c1C`, for which the Potency was 16.5 µM (active).

With `COc1ccccc1N1CCN(CCCCNC(=O)c2ccc(-c3ccc(C(C)=O)cc3)cc2)CC1`, the Potency result is “inactive”.

Turning to `C/C=C/C=C/C=O`, the Potency result is “inactive”. In the case of `O=C1NCCN1CCO` it was “inactive”. On to `NC(=O)c1ccncc1`, for which the Potency result is “inactive”.

As to `O=C=Nc1ccc(Cl)c(Cl)c1`, the Potency entry was “inactive”. As for `CC1(C)[C@H](C(=O)O)N2C(=O)C[C@H]2S1(=O)=O`, the Potency entry was “inactive”.

As to `C=C1CCC2CC1C2(C)C` (stereo not given), the Potency result was “inactive”. On to `Cc1ccc(Cl)c(Nc2ccccc2C(=O)O)c1Cl`, for which the Potency result is “inactive”. For `CC1(C)O[C@@H]2C[C@H]3[C@@H]4C[C@H](F)C5=CC(=O)C=C[C@]5(C)[C@H]4[C@@H](O)C[C@]3(C)[C@]2(C(=O)CO)O1`, the Potency result is “inactive”. For `CCCCCCCCC(CCCCCC)C(=O)O` (stereo not given), the Potency entry was “inactive”. Turning to `CC(C)=CCC/C(C)=C/CC/C(C)=C/CCC(=O)OC/C=C(\C)CCC=C(C)C`, the Potency result was “inactive”. On to `CC(=O)c1ccc([N+](=O)[O-])cc1`, for which the Potency entry was “inactive”.

In the case of `NNC(=O)CP(=O)(c1ccccc1)c1ccccc1`, the Potency entry was “inactive”. On to `C[C@@]12CCC[C@H]1[C@@H]1CC[C@H]3C[C@@H](O)CC[C@]3(C)[C@H]1CC2`, for which the Potency result is “inactive”. `CC(C)(O)c1ccc(CNC(=O)c2cccnc2Oc2ccc3nonc3c2)cc1`: the Potency entry is “inactive”. For `Cc1ccccc1N=C(N)Nc1ccccc1C`, the Potency result is “inactive”. In the case of `O=c1cc(-c2ccccc2)oc2cc(O)cc(O)c12` it was “inactive”. Regarding `CCOC(=O)[C@H](CCc1ccccc1)N[C@@H](C)C(=O)N(CC(=O)O)C1Cc2ccccc2C1`, the Potency entry is “inactive”. Consider `COc1cc(C(=O)NCCCCCC(=O)O)cc(OC)c1OC`, for which the Potency result was “inactive”. In the case of `O[C@@H]1CO[C@H]2[C@@H]1OC[C@@H]2O`, the Potency entry was “inactive”. Consider `O=c1[nH]ncc2ccccc12`, for which the Potency entry was “inactive”.

As for `CC(CO)CO`, the Potency result was “inactive”.

For `CN1C(=O)OC(C)(C)C1=O`, the Potency result was “inactive”. On to `Cc1cccc(N(C)C(=S)Oc2ccc3c(c2)CCC3)c1`, for which the Potency entry is “inactive”.

Consider `Clc1cc(Cl)nc(Cl)n1`, for which the Potency entry was “inactive”.
